Laboratory results: PubChem BioAssay
Activity calls are given as the source filed them.

target: Dihydroorotate dehydrogenase (quinone), mitochondrial (Plasmodium falciparum (isolate 3D7)) (UniProt Q08210); experiment: inhibition of P. falciparum DHODH – biochemical, C-terminal His tag, absorbance 600 nm, primary screen (AID 1175); conditions: PfDHODH enzyme, DCIP absorbance 600 nm; higher = more signal, called active from +8 up or from −8 down;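 also: recombinant parasite enzyme with a five histidine tag at its C terminus; test concentration not given here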
Sequence (Q08210 whole entry, looked up): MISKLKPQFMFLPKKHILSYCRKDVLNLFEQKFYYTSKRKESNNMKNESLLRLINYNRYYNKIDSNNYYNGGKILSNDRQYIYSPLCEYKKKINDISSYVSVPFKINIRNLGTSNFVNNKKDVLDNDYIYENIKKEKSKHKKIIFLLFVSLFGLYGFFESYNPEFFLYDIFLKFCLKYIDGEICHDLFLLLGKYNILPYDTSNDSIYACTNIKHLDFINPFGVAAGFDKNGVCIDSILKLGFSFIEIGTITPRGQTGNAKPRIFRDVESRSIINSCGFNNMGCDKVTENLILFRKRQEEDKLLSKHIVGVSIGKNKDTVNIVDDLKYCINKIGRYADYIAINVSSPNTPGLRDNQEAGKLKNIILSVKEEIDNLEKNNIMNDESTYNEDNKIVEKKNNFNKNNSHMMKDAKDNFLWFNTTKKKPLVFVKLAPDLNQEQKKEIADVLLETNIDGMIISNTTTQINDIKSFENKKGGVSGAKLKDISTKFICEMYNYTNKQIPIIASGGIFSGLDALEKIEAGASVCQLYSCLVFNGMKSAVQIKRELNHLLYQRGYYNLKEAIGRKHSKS

Composite z-score, inactive:
C=CC[C@@H]1C=C[C@H](ON=CC[C@@H]2C=C[C@H](OC(C)=O)[C@@H](COC(C)=O)O2)[C@@H](CO)O1 -0.84, C=CC[C@@H]1C=C[C@H](ON=C(C)CCN2CCCc3nc(C)c(C)cc32)[C@@H](CO)O1 -0.267, CC(=O)OC[C@H]1O[C@H](CC=NO[C@H](C)c2cn([C@@H]3COC[C@H]3O)nn2)C=C[C@@H]1OC(C)=O -1.64, CC(=O)OC[C@H]1O[C@H](CCON=C(C)CCN2CCCc3nc(C)c(C)cc32)C=C[C@@H]1OC(C)=O 0.245, CO[C@H]1COC(=O)[C@H](CCSC)NC(=O)CC=C[C@@H](C)[C@H](OC)COC(=O)[C@@H](OCc2ccccc2)C=C[C@@H]1C -0.611, CN1CCc2nc(-c3ccccc3)c(-c3ccccc3)cc2C1 -0.191, CON=C(C)CCN1CCc2nc(-c3ccccc3)c(-c3ccccc3)cc2C1 -0.467, CCN1C(=O)[C@H]2[C@@H]3C(=CC[C@H]2C1=O)C(=O)[C@H]1O[C@H]1[C@H]3O -0.0207, CC(C)C(=O)N[C@H]1CCCN1C(=O)C=Cc1ccccc1 0.581, CCOC(=O)[C@H](CC(C)C)NC(=O)CCC1CC(OC(=O)NCc2ccc3c(c2)OCO3)CC2(CCCC(COC(=O)NCCC(C)C)O2)O1 (stereo partly specified) 0.126, COC(=O)CC=C[C@@H](C)[C@@H](C=NOC[C@@H](O)COCc1ccco1)NS(=O)(=O)c1ccc(C)cc1 0.444, CON=C(C)CCN1CCCCc2nc(C)c(C)cc21 -1.07, CC(=O)OC[C@H]1O[C@H](CCON=C(C)C)C=C[C@@H]1OC(C)=O -0.0136, O=C1CCCC=C1C(O)C1CCCCC1 (stereo unspecified) -1.76, COC(=O)CC=C[C@@H](C)[C@@H](C=NOC[C@@H](C)[C@H](OCc1ccccc1)C(C)C)OC 0.957, COC(=O)[C@H](C)NC(=O)CC=C[C@@H](C)[C@@H]1C=C[C@H](O)[C@@H](CO)O1 -0.0763, C[C@@H](c1ccccc1)N1C(=O)[C@H]2[C@H]3[C@H](O)[C@H](O)CC(=NOCc4ccccc4)[C@@H]3CC[C@H]2C1=O 0.805, O=C1[C@H]2[C@H]3[C@H](O)[C@H](O)CC(=NOC[C@@H](O)COCc4ccco4)[C@@H]3CC[C@H]2C(=O)N1Cc1ccc2c(c1)OCO2 -0.395, CCCNC(=O)OC[C@H]1O[C@H](CCON=C2C[C@@H](O)[C@@H](O)[C@@H]3[C@@H]4C(=O)N(CC)C(=O)[C@@H]4CC[C@@H]23)C=C[C@@H]1Oc1ccc(OC)cc1 -0.384, CC(C)CON=C1C[C@@H](O)[C@@H](O)[C@@H]2[C@@H]3C(=O)N(Cc4ccc5c(c4)OCO5)C(=O)[C@@H]3CC[C@@H]12 0.0312, COc1ccc(COC(=O)NN=C2C[C@@H](O)[C@@H](O)[C@@H]3[C@@H]4C(=O)N([C@@H](C)c5ccccc5)C(=O)[C@@H]4CC[C@@H]23)cc1 -0.194, C[C@@H]1CC[C@H]2C(=O)N3[C@@H](CC[C@@H](C)[C@@H]3c3ccc(Br)cc3)C(=O)N2[C@H]1c1ccc(Br)cc1 0.553, CCOC(=O)CCN1C(=O)[C@H]2[C@H]3[C@H](O)[C@H](O)CC(=O)[C@@H]3CC[C@H]2C1=O 0.462, COC(=O)[C@H](CCSC)NC(=O)CC=C[C@@H](C)CO 0.521, CCOC(=O)[C@H](Cc1ccccc1)NC(=O)CCC1CC(OC(=O)NCc2cccc3ccccc23)CC2(CCCC(COC(=O)NCCOc3ccccc3)O2)O1 (stereo partly specified) -0.533, COc1ccc(COC(=O)NN=C2C[C@@H](O)[C@@H](O)[C@@H]3[C@@H]4C(=O)N(c5cccc(Oc6ccccc6)c5)C(=O)[C@@H]4CC[C@H]23)cc1 -2.56, COc1ccc(OC[C@@H]2CC3[C@@H](c4ccc(Br)cc4)[C@H](C)CC[C@H]3C(=O)O2)cc1 (stereo partly specified) 0.301, COC(=O)[C@H](C)NC(=O)CCC1CC(OC(=O)NCc2cccc3ccccc23)CC2(CCCC(COC(=O)NCCc3ccccc3OC)O2)O1 (stereo partly specified) 0.325, COc1ccc(OC[C@@H](CO)OC)cc1 -0.591, COc1ccc(COC(=O)NN=C2C[C@@H](O)[C@@H](O)[C@@H]3[C@@H]4C(=O)N(C[C@@H]5CCCO5)C(=O)[C@@H]4CC[C@@H]23)cc1 -0.367, CCOC(=O)[C@H](CC(C)C)NC(=O)CCC1CC(OC(=O)NCc2ccc3c(c2)OCO3)CC2(CCCC(COC(=O)NCCOc3ccccc3)O2)O1 (stereo partly specified) 0.0657, C=CC[C@@H]1C=C[C@H](ON=C(C)CCN2CCCCc3nc(C)c(C)cc32)[C@@H](CO)O1 -0.923, C[C@@H](c1ccccc1)N1C(=O)[C@H]2[C@H]3[C@H](O)[C@H](O)CC(=NOC[C@@H](O)COCc4ccco4)[C@H]3CC[C@H]2C1=O -0.222, COc1ccc(O[C@H]2C=C[C@@H](C#Cc3ccccc3)O[C@@H]2CO)cc1 -0.759, COC(=O)[C@@H]1CC[C@H](C)[C@@H](c2ccc(Br)cc2)N1C[C@@H](O)CN=[N+]=[N-] -3.04, CC(C)=CCCC(C)=CCON=C1C[C@@H](O)[C@@H](O)[C@@H]2[C@@H]3C(=O)N(Cc4ccc5c(c4)OCO5)C(=O)[C@@H]3CC[C@@H]12 -0.396
